Experimental data as given in PubChem BioAssay (Tox21).
Records with an inconclusive call do not appear. Activity calls are given as the source filed them. Calls come from the whole dose curve; as a rule, active = well fitted curve in the direction sought with a large enough effect in the repeat runs; inconclusive = weak or mixed curves; inactive = no such curve, though single readings can be large; an effect the other way counts as inactive or inconclusive.

Legend:
[1] = Caspase-3/7 induction in HepG2 cells by small molecules, qHTS assay (AID 1346978); note: nearly all actives have a fitted effect of over 15% in size
Method in brief: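 Wild-type HepG2 cells (2,000/well) were settled 5 h at 37 C, 5% CO2, then exposed to compounds in DMSO for 17 h. Caspase-3/7 activity was read by luminescence 30 min after adding Caspase-Glo 3/7 reagent at room temperature.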

[2] = Caspase-3/7 induction in CHO-K1 cells by small molecules, qHTS cell viability counter screen (AID 1346979); note: nearly all actives have a fitted effect of over 35% in size
Method in brief: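 Multiplexed with Caspase-Glo 3/7 in CHO-K1 cells, this counter screen added CellTiter-Fluor after 16hr of compound exposure and recorded fluorescence 1hr later.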

[3] = Caspase-3/7 induction in CHO-K1 cells by small molecules, qHTS assay (AID 1346980); note: nearly all actives have a fitted effect of over 15% in size
Method in brief: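 Wild-type cells were seeded at 1,500 per well and settled 5 hr at 37 C, 5% CO2, then exposed to DMSO-dissolved compounds for 17 hr. Caspase-Glo 3/7 reagent was added, and luminescence was read after 30min at room temperature.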

[4] = Caspase-3/7 induction in HepG2 cells by small molecules, qHTS cell viability counter screen (AID 1346981); note: series mostly up to about 92 µM; nearly all actives have a fitted effect of over 30% in size
Method in brief: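 Treatment of HepG2 cells with DMSO-delivered compounds ran 16 hr at 37 C following a 5-hr pre-incubation of 2,000 cells/well. CellTiter-Fluor fluorescence, read after 1 hr, served as the viability measure in a qHTS format.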

[5] = biological target: Nuclear receptor subfamily 1 group I member 2 (Homo sapiens) (UniProt O75469); test: Human pregnane X receptor (PXR) small molecule agonists, qHTS assay (AID 1346982); note: nearly all actives have a fitted effect of over 35% in size; note: potency is the fitted concentration of half-maximal effect
Method in brief: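 Stable HepG2 line reporting PXR-mediated CYP3A4 expression via luciferase. Treatment: 24 hr with compounds in DMSO at 37 C. Detection: ONE-Glo luminescence.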

[6] = biological target: Cytochrome P450 2D6 (Homo sapiens) (UniProt P10635); test: Cytochrome P450 Family 2 Subfamily D Member 6 (CYP2D6) small molecule antagonists: luciferase reporter qHTS assay (AID 1671196); note: nearly all actives have a fitted effect of over 50% in size; note: potency is the fitted concentration of half-maximal effect; for activity change, negative = inhibition: series mostly up to about 120 µM
Method in brief: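 Chemicals tested for interference with CYP2D6 activity; proluciferin substrate, NADPH regeneration, 1 h at room temperature, luminescent detection.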

[7] = biological target: Nuclear receptor subfamily 1 group I member 2 (Rattus norvegicus) (UniProt Q9R1A7); test: Rat pregnane X receptor (rPXR) activation by small molecules, qHTS assay (AID 1346983); settings: rPXR luciferase reporter cells, One-Glo luminescence, 24 h; max activation: hits give high values; note: nearly all actives have a fitted effect of over 20% in size
Method in brief: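 Cell-based rPXR luciferase reporter assay, 2,000 cells per well, rested 5hr at 37 C before compound addition in DMSO, then 24 hr at 37 C. One-Glo reagent was added and luminescence read after 30 min at room temperature.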

[8] = biological target: Nuclear receptor subfamily 1 group I member 2 (Homo sapiens) (UniProt O75469); test: CYP3A4 induction through human pregnane X receptor (PXR) by small molecules, qHTS assay (AID 1346984); note: nearly all actives have a fitted effect of over 40% in size
Method in brief: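 After 24 h at 37C with compound, DPX-2 cells (HepG2, co-transfected PXR response element and CYP3A4 promoter-luciferase) got 3uM final P450-Glo Luciferin-IPA for 3 h; One-Glo luminescence followed.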

[9] = biological target: Nuclear receptor subfamily 1 group I member 2 (Homo sapiens) (UniProt O75469); test: Human pregnane X receptor (PXR) activation by small molecules, qHTS assay (AID 1346985); note: nearly all actives have a fitted effect of over 40% in size
Method in brief: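 DPX-2 cells (HepG2 co-transfected with a PXR response element and a CYP3A4-promoter luciferase construct) were seeded at 2,000 per well, rested 5 hr at 37C, then exposed to DMSO-dissolved compounds for 24 hr. Activation was read as luciferase luminescence.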
% is set by controls: 0 for no effect and ±100 for the full control effect.

Cytochrome P450 2D6 (Homo sapiens), sequence (P10635 whole entry, looked up): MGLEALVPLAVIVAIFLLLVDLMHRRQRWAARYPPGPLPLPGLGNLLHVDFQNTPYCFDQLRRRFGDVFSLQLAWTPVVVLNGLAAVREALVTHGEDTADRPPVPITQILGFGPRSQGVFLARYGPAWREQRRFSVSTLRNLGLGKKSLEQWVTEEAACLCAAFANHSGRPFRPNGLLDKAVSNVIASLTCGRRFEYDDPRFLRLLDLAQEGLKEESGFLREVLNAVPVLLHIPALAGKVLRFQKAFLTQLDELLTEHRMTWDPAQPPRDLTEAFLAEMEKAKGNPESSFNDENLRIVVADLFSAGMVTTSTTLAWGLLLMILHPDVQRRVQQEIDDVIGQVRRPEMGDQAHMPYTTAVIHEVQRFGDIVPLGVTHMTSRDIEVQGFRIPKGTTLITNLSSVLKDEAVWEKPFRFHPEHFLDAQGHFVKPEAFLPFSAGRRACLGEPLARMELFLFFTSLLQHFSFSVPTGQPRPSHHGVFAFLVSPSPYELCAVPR
Nuclear receptor subfamily 1 group I member 2 (Homo sapiens), sequence (O75469 whole entry, looked up): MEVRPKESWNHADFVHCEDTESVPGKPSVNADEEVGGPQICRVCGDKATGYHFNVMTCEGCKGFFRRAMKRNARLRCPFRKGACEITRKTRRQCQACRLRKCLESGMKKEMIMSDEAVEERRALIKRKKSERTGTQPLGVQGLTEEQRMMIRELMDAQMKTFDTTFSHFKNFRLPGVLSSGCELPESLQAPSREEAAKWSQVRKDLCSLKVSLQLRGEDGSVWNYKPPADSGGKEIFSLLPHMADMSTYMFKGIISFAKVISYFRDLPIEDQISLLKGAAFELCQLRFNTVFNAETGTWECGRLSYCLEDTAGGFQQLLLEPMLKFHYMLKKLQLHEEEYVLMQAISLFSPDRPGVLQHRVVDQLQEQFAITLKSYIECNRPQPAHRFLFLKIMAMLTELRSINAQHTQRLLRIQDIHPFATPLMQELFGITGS
Nuclear receptor subfamily 1 group I member 2 (Rattus norvegicus), sequence (Q9R1A7 whole entry, looked up): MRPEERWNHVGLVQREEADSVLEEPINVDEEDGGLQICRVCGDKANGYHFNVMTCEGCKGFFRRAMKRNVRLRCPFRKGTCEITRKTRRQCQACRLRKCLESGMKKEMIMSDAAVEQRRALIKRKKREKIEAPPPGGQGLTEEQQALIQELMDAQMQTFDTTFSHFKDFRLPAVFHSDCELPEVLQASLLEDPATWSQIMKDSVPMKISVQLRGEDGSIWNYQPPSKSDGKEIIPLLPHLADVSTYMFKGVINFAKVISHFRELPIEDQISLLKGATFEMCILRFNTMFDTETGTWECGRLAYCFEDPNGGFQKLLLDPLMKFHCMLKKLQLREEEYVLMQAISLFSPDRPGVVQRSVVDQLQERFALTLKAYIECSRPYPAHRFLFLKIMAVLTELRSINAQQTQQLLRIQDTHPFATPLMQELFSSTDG

CC(C)COC(=O)c1ccccc1O
inactive: outcome [1] | Potency [2] | outcome [3] | outcome [4] | Potency [5] | Potency [6]

CCCOc1ccccc1-c1nc2n[nH]nc2c(=O)[nH]1
inactive: outcome [1] | Potency [2] | outcome [4] | Potency [5] | Potency [6]

C=C(C)C(=O)OCCC(C)OC(=O)C(=C)C (stereo unspecified)
inactive: outcome [1] | Potency [2] | outcome [3] | outcome [4] | Potency [5] | Potency [6]

CCN1CCCC(OC(=O)C(c2ccccc2)c2ccccc2)C1 (stereo unspecified)
active: Potency [6] 1.38 µM
inactive: outcome [1] | Potency [2] | outcome [3] | outcome [4] | Potency [5] | max activation [7] 0.492%

CSc1ccc(C=O)cc1
inactive: outcome [1] | Potency [2] | outcome [3] | outcome [4] | Potency [5] | Potency [6]

O=C(O)CCNC(=O)c1ccc(N=Nc2ccc(O)c(C(=O)O)c2)cc1
inactive: outcome [1] | outcome [3] | Potency [5] | max activation [7] -1.98% | Potency [8] | Potency [9] | Potency [6]

NC(N)=NS(=O)(=O)c1ccc(N)cc1
inactive: outcome [1] | Potency [2] | outcome [4] | Potency [5] | max activation [7] -6.55% | Potency [8] | Potency [9] | Potency [6]

NS(=O)(=O)c1cc2c(cc1Cl)NC(CSCc1ccccc1)=NS2(=O)=O
active: Potency [6] 34.7 µM
inactive: outcome [1] | Potency [2] | outcome [4] | Potency [5] | max activation [7] -1.07% | Potency [8] | Potency [9]

CNc1ncnc2nc[nH]c12
active: Potency [5] 9.86 µM
inactive: outcome [1] | Potency [2] | outcome [3] | outcome [4] | Potency [6]

C1CCCCCCCCCCC1
inactive: caspase activation [1] 0.953% [at 19 µM] | activity change, negative = cytotoxicity [2] 2.86% [at 19 µM] | caspase-3/7 activation [3] 0.0072% [at 19 µM] | activation [5] 7.58% [at 19 µM] | activity change, negative = inhibition [6] -0.464% [at 23.6 µM]

O=C(O)c1ccccc1-c1ccc(C(F)(F)F)cc1
inactive: outcome [1] | outcome [4] | Potency [5] | max activation [7] -1.61% | Potency [8] | Potency [9] | Potency [6]

N#CCN(CC#N)CCN(CC#N)CC#N
inactive: outcome [1] | Potency [2] | outcome [3] | outcome [4] | Potency [5] | Potency [6]

OCC(O)[C@@H](O)[C@H](O)[C@H](O)CO[C@H]1O[C@H](CO)[C@@H](O)[C@H](O)[C@H]1O (stereo partly specified)
inactive: outcome [1] | Potency [2] | outcome [3] | outcome [4] | Potency [5] | Potency [6]

Cc1c(C)n(CCN(C)C)c2ccc(C(=O)OCCN(C)C)cc12
inactive: outcome [1] | outcome [3] | outcome [4] | Potency [5] | max activation [7] 6.74% | Potency [8] | Potency [6]

FC(F)(F)C(F)(F)C(F)(F)C(F)(F)C(F)(F)C(F)(F)C(F)(F)C(F)(F)C(F)(F)C(F)(F)F
inactive: caspase activation [1] -0.76% [at 8.39 µM] | activity change, negative = cytotoxicity [2] 7.28% [at 8.39 µM] | caspase-3/7 activation [3] -0.497% [at 8.39 µM] | activity change, negative = cytotoxicity [4] 5.96% [at 8.39 µM] | activation [5] -1.65% [at 8.39 µM] | activity change, negative = inhibition [6] -5% [at 10.5 µM]

CO
inactive: outcome [1] | Potency [2] | outcome [3] | outcome [4] | max activation [7] -1.84%

CCC(=O)c1cccc(Cl)c1
inactive: outcome [1] | Potency [2] | outcome [3] | outcome [4] | Potency [5] | Potency [6]

CC(C)(O)c1ccccc1
inactive: outcome [1] | Potency [2] | outcome [3] | outcome [4] | Potency [5] | Potency [6]

NC(=O)CCCCC1CCSS1 (stereo unspecified)
inactive: outcome [1] | Potency [2] | outcome [3] | Potency [5] | max activation [7] -4.58% | Potency [8] | Potency [9] | Potency [6]

COCCOC(=O)CC#N
inactive: outcome [1] | Potency [2] | outcome [3] | outcome [4] | Potency [5] | Potency [6]

NC(CS)C(=O)O (stereo unspecified)
inactive: outcome [1] | Potency [2] | outcome [3] | outcome [4] | Potency [5] | max activation [7] -0.0152% | Potency [8] | Potency [9] | Potency [6]

CC/C=C\CCCCO
inactive: outcome [1] | Potency [2] | outcome [3] | outcome [4] | Potency [5] | Potency [6]

CCCC(C)CO (stereo unspecified)
active: Potency [6] 79.7 µM
inactive: outcome [1] | Potency [2] | outcome [3] | outcome [4] | Potency [5]

O=S(=O)(O)c1ccccc1O
inactive: outcome [1] | Potency [2] | outcome [3] | outcome [4] | Potency [5]
active: Potency [6] 25.2 µM

CC(=O)c1ccc(C)cc1
inactive: outcome [1] | Potency [2] | outcome [3] | outcome [4] | Potency [5] | Potency [6]

CCN1CCN(c2cc3c(cc2F)c(=O)c(C(=O)O)cn3C2CC2)CC1
inactive: outcome [1] | Potency [2] | outcome [4] | Potency [5] | Potency [6]

COc1ccc(NC(C)=O)cc1
active: Potency [6] 41 µM
inactive: outcome [1] | Potency [2] | outcome [3] | outcome [4] | Potency [5]
